# A selection: hits, their analogues and other compounds. The true share with any hit is near 11%.
# AmpC inh detg: inhibitors of E. coli AmpC beta-lactamase with detergent | P00811 | AmpC hydrolysis of nitrocefin, absorbance 480 nm, 0.01% Triton | Potency, µM (titrated, usually from 114 µM), inactives show at the top dose activity change, negative = inhibition, hits mostly inhibitors | hit rate 0.041% among 370,000;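 note: 0% = no-compound wells and -100% = no-enzyme wells; nearly all actives have a fitted effect of over 25% in size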
# Target sequence (P00811 whole entry, looked up): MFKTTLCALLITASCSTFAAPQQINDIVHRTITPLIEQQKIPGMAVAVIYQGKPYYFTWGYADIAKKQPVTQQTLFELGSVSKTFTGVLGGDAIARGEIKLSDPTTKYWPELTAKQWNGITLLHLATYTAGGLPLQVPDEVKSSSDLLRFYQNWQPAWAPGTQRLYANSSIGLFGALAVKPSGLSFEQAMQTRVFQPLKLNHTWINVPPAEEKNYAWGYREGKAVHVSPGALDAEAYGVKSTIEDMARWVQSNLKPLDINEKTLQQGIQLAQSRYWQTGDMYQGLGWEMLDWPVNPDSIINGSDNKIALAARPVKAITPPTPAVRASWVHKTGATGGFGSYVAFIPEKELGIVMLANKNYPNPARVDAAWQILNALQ
#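 AmpC (5.3 nM in the dispensed reagent) in 20 mM phosphate pH 7.0 with 0.01% (detergent screen) or 0.0001% Triton X-100 was preincubated with compounds for 15 min at room temperature. Nitrocefin was then added from an 800 uM solution, and hydrolysis was followed at 480 nm.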
# HCV inhibitor: blocks hepatitis C virus; Potency, µM (highest dose often 41.8 µM), inactives show top-dose activity change, negative = inhibition, actives largely listed as inhibitors; Huh7.5.1 HCVcc-Cre infection, luciferase reporter, 44 h; hit rate 3.4% among 340,000; AID 651820
#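 Cells seeded at 1,000/well and cultured 4 h, then compounds added followed by HCVcc-Cre virus (~0.5 moi). After 44 h further culture, luciferase substrate was added, plates held 15 min at room temperature, and luminescence read for 15 sec.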
# Pf growth 96h: P. falciparum growth inhibition at 96 hour, primary screen for plastid delayed-death inhibitors; P. falciparum luciferase reporter growth, 96 h; hit rate 6.9% among 320,000; AID 504834; Potency, µM (series often up to 28.7 µM), without a hit: top-dose activity change, negative = inhibition, most hits filed as inhibitors
#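 P. falciparum expressing integrated firefly luciferase, in erythrocytes at 2% hematocrit, 0.05% parasitemia, incubated with compounds 96 h at 37 C, 5% CO2. Growth inhibition read as loss of luminescence; two-generation exposure targets delayed-death apicoplast inhibitors.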
# AMA1-RON2 inh: AMA1-RON2 (P. falciparum) interaction inhibition | AlphaScreen AMA1-biotinylated RON2 peptide binding | Potency, µM (highest dose often 58.2 µM), for inactives: at the top dose activity change, negative = inhibition, most hits filed as inhibitors | hit rate 0.2% among 360,000 | AID 720542;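 note: 0% = vehicle wells and -100% = peptide control; nearly all actives have a fitted effect of over 45% in size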
#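 AMA1 (3D7) with his tag at 25 nM final met compounds first, then biotinylated RON2 peptide at 25 nM; detection used donor plus acceptor beads, 10 µg/mL apiece, read by AlphaScreen after 30 min at room temperature.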
# Pf growth 48h: P. falciparum growth inhibition at 48 hours (one generation) | P. falciparum luciferase growth in erythrocytes, 48 h | Potency, µM (series often up to 28.7 µM), without a hit: top-dose activity change, negative = inhibition, hits mostly inhibitors | hit rate 5.9% among 310,000
#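 Compounds are pin-transferred into medium, infected erythrocytes (2% hematocrit, 0.1% parasitemia final) are added, and plates sit one parasite generation at 37 C in 5% CO2. Detection reagent is then added and luminescence measured.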
# AmpC inh no detg: blocks E. coli AmpC beta-lactamase in detergent-free assay | hit rate 0.52% among 330,000 | AID 485341 | Potency, µM (highest dose often 57.1 µM), without a hit: top-dose activity change, negative = inhibition, actives largely listed as inhibitors | P00811 | AmpC nitrocefin hydrolysis, absorbance 480 nm, 0.0001% Triton;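 note: plate controls were no compound for no effect and no enzyme for full effect; nearly all actives have a fitted effect of over 20% in size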
#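 AmpC (5.3 nM in the dispensed reagent) in 20 mM phosphate pH 7.0 with 0.01% (detergent screen) or 0.0001% Triton X-100 was preincubated with compounds for 15 min at room temperature. Nitrocefin was then added from an 800 uM solution, and hydrolysis was followed at 480 nm.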
# * = called active by the depositor; ? = inconclusive; . = not tested or not shown; ! = not confirmed by another sample; [ ] = dose if it differs, or a comment. Calls come from the whole dose curve; as a rule, active = well fitted curve in the direction sought with a large enough effect; inconclusive = small, poorly fitted or top-dose-only effect, or another doubt; inactive = no such curve, though single readings can be large; an effect the other way counts as inactive or inconclusive. Unless noted, % is set by controls: 0 for no effect and ±100 for the full control effect; potency is the fitted concentration of half-maximal effect.
SMILES,AmpC inh detg,HCV inhibitor,Pf growth 96h,AMA1-RON2 inh,Pf growth 48h,AmpC inh no detg
Cc1cc(C(=O)NC2CCCc3c2cnn3-c2cccc(C)c2C)no1 (centres undefined),?,11µM*,?,-2%,-13%,23%
O=c1c2c3c(sc2nnn1Cc1ccc(Br)cc1)CCCC3,2%,.,.,.,.,.
CCn1c(C)c(C2=CCN(S(=O)(=O)c3ccccc3)CC2)c2ccccc21,0%,?,?,-30%,?,18µM*
Cc1ccc(CNC(=S)Nc2ccc(NS(=O)(=O)c3ccc(C)cc3)cc2)cc1,0%,-24%,10µM*,-9%,-21%,2.2µM*
CC1CCN(C(=O)Cn2cc(SCC(=O)Nc3ccccc3C(F)(F)F)c3ccccc32)CC1,0%,.,.,.,.,.
Fc1ccc(Sc2nc(-c3ccccc3)nnc2C(F)(F)F)cc1,-2%,9%,13µM*,-2%,8.3µM*,?
Cc1ccc(NC(=O)CN2C(=O)C(C)(C)c3cc(S(=O)(=O)N4CCCCC4)ccc32)c(Br)c1,8%,.,.,.,.,.
Cc1ccc(Nc2c(-c3ccccn3)nc3cc(C)ccn23)cc1,?,2.8µM*,9.3µM*,?,?,63%
Cc1cccc(NC(=O)N(Cc2cc3cc(C)ccc3[nH]c2=O)CC2COCCO2)c1 (centres undefined),-1%,-15%,16%,-19%,?,160%
Cc1nc2nc(SCC(=O)Nc3cccc(Cl)c3)nn2c(C)c1Cc1ccccc1,4%,.,.,.,.,.
COc1cc(/C=C/C(O)=C/C(=O)/C=C/c2ccc(O)cc2)ccc1O,11%,?,?,100%,12µM*,-18%
Clc1ccc2c(c1)c1ccccc1n2CN1CCOCC1,-19%,?,.,-12%,20%,34%
O=C1NC(=O)N(Cc2ccccc2)C(=O)/C1=C\c1ccco1,-15%,20%,-4%,?,16%,-26%[11.4 µM]
O=C(Nc1ccc(Cl)cc1)N1CCN(c2ncccn2)CC1,1%,-13%,?,-7%,?,-17%
COC(=O)C1=CNC=C(C(=O)OC)C1c1cccc2ccccc12,-3%,-9%,6%,24%,12µM*,-21%
O=C1Nc2ccccc2/C1=N\N=C\C1=C(N2CCOCC2)C(=C\c2ccccc2)/CC1,2%,.,2.9µM*,.,?,-17%
CCCCOc1ccc(C2C(=O)N(C3CCCCC3)CC(=O)N2CCCC)cc1 (centres undefined),6%,.,.,.,.,.
COC(=O)[C@]1(CC(C)C)N[C@H](c2ccc(-c3ccc4c(c3)OCO4)cc2)[C@@H]2C(=O)N(C)C(=O)[C@@H]21,?,-2%,13µM*,-7%,?,23%
O=C(NN(C(=O)C1CC1)c1nc2ccccc2s1)C1CC1,-2%,10%,4.1µM*,30%,27%,2%
COc1cc2[nH]c(=O)c(C(=O)NCc3ccc(F)cc3)c(O)c2cc1OC,-2%,-2%,3.3µM*,-4%,-12%,-1%
Cc1c(NC(=O)c2ccc(-c3cccc([N+](=O)[O-])c3)o2)cccc1-c1nc2cc(Cl)ccc2o1,23%,.,.,.,.,.
Cc1c(C#N)c2ccccc2n1CC(=O)N1CCCc2ccccc21,0%,13%,36%,-6%,3.3µM*,-10%
O=C(c1ccc(Cl)cc1)c1oc2ccccc2c1CS(=O)(=O)c1ccccc1,?,.,10µM*,11%,-3%,-24%
CCOC(=O)c1ccc2[nH]c(CSc3nnc(-c4cccc(F)c4)n3C)cc(=O)c2c1,4%,.,.,.,.,.
CC(C)c1ccc(NC(=O)CSc2nc3ccccc3nc2Cc2ccccc2)cc1,14%,.,.,.,.,.
SMILES,AmpC inh detg,HCV inhibitor,Pf growth 96h,AMA1-RON2 inh,Pf growth 48h,AmpC inh no detg
COc1ccc(Cl)cc1NC(=O)CN(C)S(=O)(=O)c1ccc2c(c1)CCCN2C(C)=O,5%,.,.,.,.,.
O=C(OCc1cccc(Cl)c1)c1cc(S(=O)(=O)N2CCCCC2)ccc1N1CCOCC1,?,11µM*,13µM*,-2%,?,39%
CCN(c1ccccc1)S(=O)(=O)c1ccc2ccccc2c1,-6%,5.6µM*,-6%,7%,-6%,-36%
CS(=O)(=O)Nc1ccc(-c2ccc(/C=C3\SC(N)=NC3=O)o2)cc1,?,14%,3.3µM*,-6%,-23%,?
CC1CCCCN1C(=O)CSc1nnc(-c2ccco2)o1 (centres undefined),-1%,-2%,5.2µM*,1%,123%,-3%
COc1ccc(-c2nc(C)c(CCNC(=O)C(=O)Nc3ccccc3C#N)s2)cc1OC,-2%,.,.,.,.,.
Cc1cc(NCCCCCCCNc2cc(C)nc3cc([N+](=O)[O-])ccc23)c2ccc([N+](=O)[O-])cc2n1,.,10µM*,.,?,.,.
CC1CCc2sc(C(=O)NC3CCN(Cc4ccccc4)CC3)cc2C1 (centres undefined),3%,11µM*,6.6µM*,-3%,8.3µM*,3%
COc1cc(OC)cc(C(=O)Nc2cc3c(cc2N2CCOCC2)n(C)c(=O)n3C)c1,11%,.,.,.,.,.
FC(F)(F)c1ccc(C2=Nc3ccccc3NC(c3cccs3)=N2)cc1,1%,.,.,.,.,.
Cc1nc(C(=O)NCCO)cc2c1[nH]c1ccccc12,-2%,11µM*,6%,0%,2%[0.00184 µM],-15%
CCC(=O)NCCn1ccc2ccccc21,-17%,23%,36%,-8%,13%,-14%
CC(C)OCCCNC(=O)c1ccc2c(=O)n(Cc3ccc4c(c3)OCO4)c(=S)[nH]c2c1,?,7%,27%,-1%,24%,-9%
N#CCCn1cc(/C=C2\NC(=S)N(c3ccccc3)C2=O)c(-c2ccc(-c3ccccc3)cc2)n1,-11%,-30%,?,10%,?,-15%
COc1ccc2cc(C(=O)NCc3ccco3)c(=Nc3ccc(C(=O)O)cc3)oc2c1,-9%,?,?,-11%,10µM*,-8%
CN1C2CCC1CC(OC(c1ccccc1)c1ccccc1)C2 (centres undefined),?,?,9.5µM*!,0%,12µM*,43%
CCOC(=O)Cn1c(=O)oc2cc(S(=O)(=O)N3CCCC(C)C3)ccc21 (centres undefined),1%,16%,40%,14%,-29%,3%
CCOc1ccc(NC(=S)N(CCc2c(C)[nH]c3ccc(C)cc23)Cc2cccnc2)cc1,?,-8%[8.37 µM],3.7µM*,-4%,?,1%

# Compound activity (PubChem)
